According to PubChem BioAssay (NCI):
About 79,000 compounds went through this panel and 15% of them were active in at least one assay; those are over-represented in the sample as a whole. Active and inactive are the calls of the source. Rule as the data show it: active = growth inhibition above about 70%; inactive = the rest.

Tests used:
[1] = NCI Yeast Anticancer Drug Screen. Data for the rad52 strain (AID 147);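 also: 0% = growth of vehicle-treated control cultures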; settings: S. cerevisiae rad52 mutant growth inhibition, hits give high values
Method in brief: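 Genetically altered yeast (DNA damage repair defect) treated with compound; inhibition calculated relative to vehicle.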

[2] = NCI Yeast Anticancer Drug Screen. Data for the wt1 strain (AID 149);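 also: 0% = growth of vehicle-treated wt1 cultures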; settings: S. cerevisiae wt1 strain (SPY 50644) growth inhibition, hits give high values
Method in brief: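 Compounds are added to wt1 yeast cultures. Growth is then measured. Inhibition is expressed relative to vehicle-treated controls.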

[3] = NCI Yeast Anticancer Drug Screen. Data for the rad50EPP+ strain (AID 151);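 also: 0% = growth of vehicle-treated control cultures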; settings: S. cerevisiae rad50 mutant strain, hits give high values
Method in brief: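 Strain rad50EPP+; compound exposure; % growth inhibition vs vehicle.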

[4] = NCI Yeast Anticancer Drug Screen. Data for the mgt1 strain (AID 153); settings: S. cerevisiae mgt1 mutant growth inhibition, hits give high values
Method in brief: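 Read-out: yeast growth inhibition vs vehicle control. Strain mgt1, drawn from a panel altered in DNA damage repair or cell cycle control.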

[5] = NCI Yeast Anticancer Drug Screen. Data for the rad50 strain (AID 155);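 also: 0% = growth of vehicle-only cultures of the same strain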; settings: S. cerevisiae rad50 strain growth inhibition, hits give high values
Method in brief: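 Inhibition values express reduced yeast growth in compound-treated cultures relative to vehicle-treated controls.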

[6] = NCI Yeast Anticancer Drug Screen. Data for the mec2-1 strain (AID 157); settings: S. cerevisiae mec2-1 strain, hits give high values
Method in brief: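 Cells of the genetically defined mec2-1 yeast strain are incubated with test compound. Inhibition of growth is calculated against vehicle-treated controls.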

[7] = NCI Yeast Anticancer Drug Screen. Data for the rad14 strain (AID 159);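 also: 0% = growth of vehicle-treated control cultures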; settings: S. cerevisiae rad14 strain growth inhibition, hits give high values
Method in brief: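 A mutant yeast strain defective in DNA damage repair is treated with compound; inhibition of its growth is scored against untreated, vehicle-exposed cultures.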

[8] = NCI Yeast Anticancer Drug Screen. Data for the sgs1 mgt1 strain (AID 161);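 also: 0% = growth of cultures given vehicle only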; settings: S. cerevisiae sgs1 mgt1 strain, hits give high values
Method in brief: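 Mutant yeast exposed to compound; growth scored against vehicle-only wells.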

[9] = NCI Yeast Anticancer Drug Screen. Data for the cln2 rad14 strain (AID 165);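 also: 0% = growth equal to vehicle treated cultures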; settings: S. cerevisiae cln2 rad14 strain, hits give high values
Method in brief: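 The screen exposed genetically defined yeast (cln2 rad14) to test compounds and scored growth inhibition relative to vehicle-treated controls.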

[10] = NCI Yeast Anticancer Drug Screen. Data for the bub3 strain (AID 167); settings: S. cerevisiae bub3 mutant strain, hits give high values
Method in brief: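 Steps: expose the mutant yeast strain to compound; grow alongside vehicle-treated cultures; measure growth; express inhibition against the vehicle cultures.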

[11] = NCI Yeast Anticancer Drug Screen. Data for the wt2 strain (AID 169);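 also: 0% = growth of vehicle-treated yeast cultures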; settings: S. cerevisiae wt2 strain growth inhibition, hits give high values
Method in brief: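 Steps: yeast strain treated with compound; growth recorded; inhibition calculated relative to cultures given vehicle alone.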

[12] = NCI Yeast Anticancer Drug Screen. Data for the mlh1 strain (AID 171);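 also: 0% = growth of vehicle-treated control cultures of the same strain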; settings: S. cerevisiae mlh1 strain growth inhibition, hits give high values
Method in brief: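 Yeast screen: mutant strain plus compound, growth scored against vehicle control wells.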

[13] = NCI Yeast Anticancer Drug Screen. Data for the sgs1 strain (AID 173);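 also: 0% = growth of vehicle-only control cultures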; settings: S. cerevisiae sgs1 mutant, hits give high values
Method in brief: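 Inhibition of yeast growth served as the measure. The mutant strain was treated with each compound, and growth was normalised to cultures receiving vehicle alone.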

[14] = NCI Yeast Anticancer Drug Screen. Data for the mlh1 rad18 strain (AID 175); settings: S. cerevisiae mlh1 rad18 strain growth inhibition, hits give high values
Method in brief: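 Compound-treated yeast growth, normalised to vehicle controls. Strain bears defined DNA repair mutations.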

[15] = NCI Yeast Anticancer Drug Screen. Data for the rad18 strain (AID 177); settings: S. cerevisiae rad18 mutant growth inhibition, hits give high values
Method in brief: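 Inhibition values reflect reduced yeast growth compared with vehicle-treated controls, using a strain engineered with a DNA damage repair defect.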

[16] = NCI Yeast Anticancer Drug Screen. Data for the CLN2oe strain (AID 163);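 also: 0% = growth of vehicle-only control cultures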; settings: S. cerevisiae CLN2oe strain, hits give high values
Method in brief: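 Strain altered in cell-cycle control, incubated with compound; growth compared to solvent-treated controls.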

[17] = at 5.0 µM (retest, dose inferred, filed as 0.5)
[18] = at 50.0 µM (retest, dose inferred, filed as 5.0)

Measured: growth inhibition

O=NN(CCCl)C(=O)NCCCl
inactive: [1]; at 1.2 µM 0% | [1]; at 3.7 µM 1% | [1]; at 11.0 µM 6% | [1]; at 33.0 µM 13% | [1]; at 100.0 µM 51% | [2]; at 1.2 µM -1% | [2]; at 3.7 µM -2% | [2]; at 11.0 µM -1% | [2]; at 33.0 µM 0% | [2]; at 100.0 µM -16% | [3]; at 1.2 µM -3% | [3]; at 3.7 µM -1% | [3]; at 11.0 µM 5% | [3]; at 33.0 µM 30% | [4]; at 1.2 µM -3% | [4]; at 3.7 µM -2% | [4]; at 11.0 µM 0% | [4]; at 33.0 µM 2% | [4]; at 100.0 µM 3% | [5]; at 1.2 µM 0% | [5]; at 3.7 µM 0% | [5]; at 11.0 µM 6% | [5]; at 33.0 µM 15% | [5]; at 50.0 µM 35.6% | [5]; at 100.0 µM 53% | [6]; at 1.2 µM -2% | [6]; at 3.7 µM 0% | [6]; at 11.0 µM 1% | [6]; at 33.0 µM 4% | [6]; at 50.0 µM -4.3% | [6]; at 100.0 µM 15% | [7]; at 1.2 µM -2% | [7]; at 3.7 µM 1% | [7]; at 11.0 µM 3% | [7]; at 33.0 µM 3% | [7]; at 100.0 µM 11% | [8]; at 50.0 µM 6.75% | [9]; at 50.0 µM 2.3% | [10]; at 1.2 µM 2% | [10]; at 3.7 µM -2% | [10]; at 11.0 µM 0% | [10]; at 33.0 µM -6% | [10]; at 50.0 µM -10.8% | [10]; at 100.0 µM 3% | [11]; at 1.2 µM -3% | [11]; at 3.7 µM -3% | [11]; at 11.0 µM -3% | [11]; at 33.0 µM 0% | [11]; at 100.0 µM 3% | [12]; at 1.2 µM -1% | [12]; at 3.7 µM -2% | [12]; at 11.0 µM -2% | [12]; at 33.0 µM 1% | [12]; at 100.0 µM 8% | [13]; at 1.2 µM -2% | [13]; at 3.7 µM -1% | [13]; at 11.0 µM 1% | [13]; at 33.0 µM 10% | [13]; at 100.0 µM 33% | [14]; at 50.0 µM 43% | [15]; at 1.2 µM 4% | [15]; at 3.7 µM 13% | [15]; at 11.0 µM 45%
active: [3]; at 100.0 µM 76% | [15]; at 33.0 µM 85% | [15]; at 100.0 µM 94%

CCOc1ccc(C(=O)CCC(=O)O)c(C)c1
inactive: [1]; at 1.2 µM -1% | [1]; at 3.7 µM 0% | [1]; at 11.0 µM -5% | [1]; at 33.0 µM -1% | [1]; at 100.0 µM 4% | [2]; at 1.2 µM 3% | [2]; at 3.7 µM -1% | [2]; at 11.0 µM 4% | [2]; at 33.0 µM 5% | [2]; at 100.0 µM 17% | [3]; at 1.2 µM -2% | [3]; at 3.7 µM -2% | [3]; at 11.0 µM 0% | [3]; at 33.0 µM -3% | [3]; at 100.0 µM 3% | [4]; at 1.2 µM -4% | [4]; at 3.7 µM -3% | [4]; at 11.0 µM 1% | [4]; at 33.0 µM 2% | [4]; at 100.0 µM 21% | [5]; at 1.2 µM -2% | [5]; at 3.7 µM 4% | [5]; [17] 13% | [5]; at 11.0 µM 1% | [5]; at 33.0 µM 8% | [5]; [18] 14% | [5]; at 100.0 µM 12% | [6]; at 1.2 µM 0% | [6]; at 3.7 µM -7% | [6]; [17] -10% | [6]; at 11.0 µM -16% | [6]; at 33.0 µM 4% | [6]; [18] 13% | [6]; at 100.0 µM 15% | [7]; at 1.2 µM 0% | [7]; at 3.7 µM 1% | [7]; at 11.0 µM 7% | [7]; at 33.0 µM 13% | [7]; at 100.0 µM 25% | [8]; [17] 9% | [8]; [18] 4% | [16]; at 1.2 µM 0% | [16]; at 3.7 µM -1% | [16]; at 11.0 µM 4% | [16]; at 33.0 µM 12% | [16]; at 100.0 µM 20% | [9]; [17] -12% | [9]; [18] 44% | [10]; at 1.2 µM -9% | [10]; at 3.7 µM -11% | [10]; [17] -17% | [10]; at 11.0 µM -1% | [10]; at 33.0 µM -8% | [10]; [18] 14% | [10]; at 100.0 µM 36% | [11]; at 1.2 µM 1% | [11]; at 3.7 µM 2% | [11]; at 11.0 µM 2% | [11]; at 33.0 µM 6% | [11]; at 100.0 µM 16% | [12]; at 1.2 µM -2% | [12]; at 3.7 µM -6% | [12]; at 11.0 µM -10% | [12]; at 33.0 µM 3% | [12]; at 100.0 µM 12% | [13]; at 1.2 µM 0% | [13]; at 3.7 µM -1% | [13]; at 11.0 µM 1% | [13]; at 33.0 µM 1% | [13]; at 100.0 µM 8% | [14]; [17] 16% | [14]; [18] -1% | [15]; at 1.2 µM -2% | [15]; at 3.7 µM -4% | [15]; at 11.0 µM -6% | [15]; at 33.0 µM -16% | [15]; at 100.0 µM -17%
